In PubChem BioAssay (NCI):
This is part of a sample that, as a whole, favours compounds with a hit. Of some 83,000 tested, about 20% had one in any assay.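 Step 1: grow cells in 96-well plates. Step 2: add test compound at a single concentration. Step 3: incubate 48 h. Step 4: record percent growth.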 Values without a mark were called inactive. Calls of active or inactive are those of the source. Rule for the calls: active = growth percent below 10; inactive = the rest.

What was measured:
Test in all cases: NCI-60 one-dose screen, 48 h (100 = growth as untreated, 0 = no growth, -100 = all killed)
Details in all cases: 10 µM unless noted
SR leukemia = system: SR leukemia
RPMI-8226 leukemia = system: RPMI-8226 leukemia
OVCAR-8 ovarian = system: OVCAR-8 ovarian
OVCAR-5 ovarian = system: OVCAR-5 ovarian
OVCAR-4 ovarian = system: OVCAR-4 ovarian
SK-OV-3 ovarian = system: SK-OV-3 ovarian
IGROV1 ovarian = system: IGROV1 ovarian
OVCAR-3 ovarian = system: OVCAR-3 ovarian
HS 578T breast = system: HS 578T breast
NCI/ADR-RES ovarian = system: NCI/ADR-RES ovarian
T-47D breast = system: T-47D breast
BT-549 breast = system: BT-549 breast
MDA-MB-435 melanoma = system: MDA-MB-435 melanoma
SW-620 colon = system: SW-620 colon
MCF7 breast = system: MCF7 breast
HCT-116 colon = system: HCT-116 colon
HCC-2998 colon = system: HCC-2998 colon
KM12 colon = system: KM12 colon

| SMILES | growth (SR leukemia) | growth (RPMI-8226 leukemia) | growth (OVCAR-8 ovarian) | growth (OVCAR-5 ovarian) | growth (OVCAR-4 ovarian) | growth (SK-OV-3 ovarian) | growth (IGROV1 ovarian) | growth (OVCAR-3 ovarian) | growth (HS 578T breast) | growth (NCI/ADR-RES ovarian) | growth (T-47D breast) | growth (BT-549 breast) | growth (MDA-MB-435 melanoma) | growth (SW-620 colon) | growth (MCF7 breast) | growth (HCT-116 colon) | growth (HCC-2998 colon) | growth (KM12 colon) |
| --- | --- | --- | --- | --- | --- | --- | --- | --- | --- | --- | --- | --- | --- | --- | --- | --- | --- | --- |
| Nc1n[nH]c2cccc(C#Cc3cccc(NC(=O)c4cc(F)cc(C(F)(F)F)c4)c3)c12 | 60.5% | 63.8% | 94.2% | 70.8% | 90.5% | 114% | 25.5% | 80.7% | 36.8% | 93.1% | 67.3% | 79.6% | 71.2% | 62.5% | 68.4% | 29.9% | 70.8% | 83.3% |
| O=C(Nn1c2c(sc1=NC1CC1)C(=O)c1ccccc1C2=O)c1cc2ccc1CCc1ccc(cc1)CC2 | 29.4% | 19.5% | 3.79% (active) | 111% | 40.5% | 59.1% | 34.6% | 1.11% (active) | 46.2% | 17.8% | 20.4% | 37.2% | -93.2% (active) | 18.3% | 11.5% | -9.1% (active) | 61.4% | 35.2% |
| O=[N+]([O-])c1ccc(O)cc1Br | 99.1% | 91.4% | 100% | 94% | 89.3% | 101% | 101% | 106% | 98.4% | 98.9% | 96.8% | 91.2% | 100% | 104% | 92.9% | 95.4% | 103% | 101% |
| CCN(CC)S(=O)(=O)c1ccc(S(=O)(=O)N2CCC[C@@H](C(=O)N3CCN(c4nc(C(C)C)no4)CC3)C2)cc1 | 31.6% | 54.8% | 61.3% | 102% | 30.8% | 87.3% | 86.2% | 75.6% | 82.8% | 58.9% | 43.1% | 62.9% | 55.7% | 79.5% | 50.7% | 51.8% | 78.7% | 77.4% |
| Cc1ccc(C[P+](c2ccccc2)(c2ccccc2)c2ccccc2)cc1 | -3.87% (active) | -17.6% (active) | 15.6% | 7.45% (active) | 1.45% (active) | 6.84% (active) | 18.7% | 5.95% (active) | 8.62% (active) | 93.5% | 1.57% (active) | 0.272% (active) | 4.92% (active) | 10.9% | 10.9% | 2.21% (active) | -26.4% (active) | -12.9% (active) |
| CCOC(=O)c1nn(-c2ccc(S(N)(=O)=O)cc2)c2nc(C)cc(=O)n12 | 104% | 103% | 105% | 117% | 102% | 105% | 98.7% | 110% | 103% | 103% | 106% | 106% | 105% | 106% | 92.4% | 106% | 109% | 102% |
| COc1ccc(C(=O)/C=C/c2c(C(F)(F)F)nc3ccccn23)cc1OC | -9.91% (active) | 6.41% (active) | 10.9% | 9.01% (active) | 5.92% (active) | 17.3% | 17.3% | -51.3% (active) | 4.59% (active) | -22.7% (active) | -10.7% (active) | 4.31% (active) | 10.4% | -4.44% (active) | 8.07% (active) | -34.1% (active) | -9.15% (active) | 3.34% (active) |
| COC(=O)[C@]1(C)CCC[C@]2(C)[C@H]3C[C@H]4C(C(C)C)=C[C@]3(CC[C@H]21)[C@@H]1C(=O)CC[C@H](OCCC#N)[C@@H]14 | 58.9% | 68% | 99.2% | 129% | 77.3% | 109% | 67.3% | 81.5% | 79.9% | 77.8% | 66.4% | 87.5% | 84.9% | 86.4% | 59.5% | 77.6% | 96.4% | 82% |
| COc1ccc(Nc2ncc(Br)c(NCCCNC(=O)C3CCCC3)n2)cc1 | 47% | 49.3% | 36.7% | 54.6% | 56.7% | 30.6% | 14.1% | 46.6% | 29.2% | 51.5% | 77.5% | 40.4% | 63% | 41.2% | 41.8% | 23.6% | 69.7% | 23% |
| CCOC(=O)c1cc2c(n1Cc1cc(OC)c(OC)c(OC)c1)-c1nc(N)sc1CCC2 | 5.15% (active) | 75.9% | 55.4% | 98.3% | 65% | 29.3% | 50.8% | 21.1% | 55.7% | 20.8% | 43.3% | 51.2% | -38.7% (active) | 43.4% | 27.6% | 34.1% | 73.1% | 30.8% |
| Cc1ccc(NC(=O)Cn2cc(CN3CCN(c4ccnc5cc(Cl)ccc45)CC3)nn2)cc1 | 60.2% | 64.7% | 89.8% | 95.5% | 76.6% | 68.4% | 91.1% | 91.3% | 83.2% | 89.1% | 86.5% | 81.5% | 94.5% | 88.6% | 79.4% | 96.9% | 97.3% | 85.8% |
| O=C(CSc1oc(-c2ccccc2)nc1S(=O)(=O)c1ccccc1)Nc1ccc(F)cc1 | 83.8% | 55.7% | 88.7% | 87.5% | 67.4% | 95.8% | 88.9% | 85.7% | 97.9% | 75.3% | 69.8% | 78.4% | 94.8% | 96.5% | 92.6% | 52.6% | 104% | 86.6% |
| C=C1C(=O)O[C@H]2[C@H]1CC/C(COC(=O)c1cc3ccccc3s1)=C\CC[C@@]1(C)O[C@@H]21 | -1.95% (active) | -25.3% (active) | -12% (active) | -57.3% (active) | -62% (active) | 85.3% | -66% (active) | -69% (active) | -17.7% (active) | 1.73% (active) | -50.2% (active) | -59% (active) | -71% (active) | -67.4% (active) | -41.9% (active) | -83.8% (active) | -76.6% (active) | -59.7% (active) |
| Cn1c(I)c(C#CCO[Si](C)(C)C(C)(C)C)c(=O)[nH]c1=O | -11.3% (active) | 84.8% | 94.8% | 102% | 80% | 105% | 81.4% | 75.4% | 106% | 102% | 61.9% | 97.1% | 97.4% | 11.4% | 88% | 94.6% | 99.7% | 107% |
| COc1ccc2cc1Oc1ccc(cc1)C[C@H]1c3c(cc4c(c3Oc3cc5c(cc3OC)CCN(C)[C@@H]5C2)OCO4)CCN1C | -17.3% (active) | 48% | 43.9% | 90.2% | 64.8% | 110% | 44.3% | 49.5% | -6.41% (active) | 76.2% | 115% | 52% | 19% | 55.3% | 34.6% | 19.2% | 59.9% | 55.2% |
| O=C1C(Cl)=C(Nc2ccc(S(=O)(=O)N3CCOCC3)cc2)C(=O)c2ccccc21 | -3.16% (active) | 21.2% | 70% | 38.1% | 86% | 81.3% | 62.5% | 72.8% | 79.2% | 90% | 69.8% | 45.9% | 88.1% | 32.5% | 58.9% | 4.7% (active) | 106% | 64.5% |
| O=C(NNC(=O)c1ccc(NC(=O)c2ccccn2)cc1)Nc1ccc([N+](=O)[O-])cc1 | 109% | 106% | 104% | 92.4% | 108% | 106% | 88.5% | 109% | 75.6% | 106% | 99.2% | 94.6% | 106% | 104% | 95.7% | 101% | 109% | 108% |
